Screening results (PubChem BioAssay)
The list is not random: actives were taken first. Their share in the collection is about 8%.
KB-3-1 cytotox: kills parental KB-3-1 adenocarcinoma cells | KB-3-1 viability, CellTiter-Glo ATP luminescence, 72 h | Potency, µM (top dose mostly 46.1 µM), most hits filed as cytotoxic | actives 1.4% (n = 400,000) | AID 1347075; further: on the % scale 0 is the no-effect control and ±100 the full control effect; nearly all actives have a fitted effect of over 60% in size
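Screening of KB-3-1 cells (DMEM, 10% FBS, phenol-red free) ran from lowest to highest compound concentration; after 72 h at 37 °C viability was read luminescently and curves fitted.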
MCF10A rereplic: inducers of DNA re-replication in MCF 10A breast cells | MCF 10A DNA re-replication, Hoechst nuclear intensity, 48 h | Potency, µM (doses to about 46.1 µM), without a hit: top-dose activity, positive = re-replication, actives largely listed as activators | actives 2.9% (n = 350,000) | AID 624296; further: % of control where 0% means no effect; nearly all actives have a fitted effect of over 50% in size
KB-V1 MDR tox: kills drug-selected multidrug resistant KB-V1 cells; actives 3.4% (n = 400,000); Potency, µM (series often up to 46.1 µM), most hits filed as cytotoxic; KB-V1 MDR cells viability, CellTiter-Glo, 72 h; further: on the % scale 0 is the no-effect control and ±100 the full control effect; nearly all actives have a fitted effect of over 60% in size
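Cytotoxicity via CellTiter-Glo luminescence after 72 h compound exposure at 37 degrees C. Cells: drug-selected KB-V1 line, DMEM phenol-red free plus 10% FBS. Compounds tested at multiple concentrations; normalized data fitted to concentration-effect curves.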
SW480 rerep: DNA re-replication induction in SW480 cells | SW480 DNA re-replication, Hoechst DNA content imaging, 48 h | actives 1.8% (n = 340,000) | Potency, µM (highest dose often 46.1 µM), inactives show at the top dose re-replication activation, most hits filed as activators | AID 624297; further: % of control where 0% means no effect; nearly all actives have a fitted effect of over 55% in size
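SW480 cells exposed to compounds for 48 hr at 37 C, 5% CO2, then Hoechst-stained 40 min. Nuclear DNA content imaged by fluorescence scanning (405 nm excitation, 500-530 nm emission); re-replication scored as increased high-intensity nuclei.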
HT1080 IDH1KD tx: toxicity to HT-1080 IDH1 knockdown cells (counter line) | HT-1080 IDH1 knockdown viability, ATP luminescence, 48 h | Potency, µM (series often up to 46.1 µM), for the others: top-dose activity, negative = toxicity, actives largely listed as cytotoxic | actives 2% (n = 360,000) | AID 686971;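 further: 0% = DMSO wells and -100% = cell-free medium wells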
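In this qHTS, HT-1080 cells depleted of IDH1 are exposed for 48 h at 37 °C to compound titrations. Toxicity is scored from CellTiter-Glo luminescence, with DMSO as full viability and medium alone as none.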
HT1080NT lethal: kills 2HG-producing HT-1080-NT fibrosarcoma cells; Potency, µM (doses to about 46.1 µM), for the others: at the highest dose activity, negative = less viability, most hits filed as cytotoxic; HT-1080-NT fibrosarcoma viability, CellTiter-Glo ATP luminescence, 48 h; actives 1.6% (n = 360,000); AID 686970;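 further: NT is the 2HG producing partner of a matched IDH1 knockdown line; 0% = DMSO-treated cells and -100% = media-only wells without cells; nearly all actives have a fitted effect of over 55% in size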
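A 48-hour cytotoxicity screen used HT-1080-NT cells plated 2 hours before compound delivery. ATP-based CellTiter-Glo luminescence measured viability, normalized to DMSO and no-cell controls.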
Numbers without * were called inactive; i = inactive; ? = inconclusive; · = no result shown; ! = a repeat was not active; [ ] = remark or other dose. The call rests on the fitted dose curve; in most records, active means well fitted curve in the direction sought with a large enough effect; inconclusive means small, poorly fitted or top-dose-only effect, or another doubt; inactive means no such curve, though single readings can be large; an effect the other way counts as inactive or inconclusive. Potency means the concentration at half of the fitted maximal effect.

SMILES	KB-3-1 cytotox	MCF10A rereplic	KB-V1 MDR tox	SW480 rerep	HT1080 IDH1KD tx	HT1080NT lethal
CCOc1ccc(NC(=O)CCNS(=O)(=O)c2ccc3c(c2)CCCC(=O)N3)cc1	i	·	i	·	·	·
O=S1(=O)c2ccc(Br)cc2N2CCC[C@H]2CN1Cc1ccccc1	?	2.6µM*	5.2µM*	5.2µM*	5.8µM*	?
COc1cc2c(cc1OC)CN(c1nc(-c3cccnc3)nc3ccccc13)CC2	i	?	?	6%	18µM*	18µM*
COc1cccc(NC(=O)N2CCc3nc(NCc4cccc(Oc5ccccc5)c4)ncc3C2)c1	8.2µM*	·	?	·	?	?
Cc1occc1C(=O)N/N=C/c1c(O)ccc2ccccc12	6.5µM*	?	?	0.52µM*	6.5µM*	?
CC(C)(C)NC(=O)C(c1ccncc1)N(Cc1cccs1)C(=O)Cn1nnc(-c2ccc(F)cc2)n1 (stereo not given)	i	10µM*	i	20%	?	?
CCOc1ccc(NC(=O)CCC(=O)c2ccc(OC)cc2)cc1	i	-3%	i	-6%	-2%	2%
c1ccc(Nc2nc(Nc3ccccc3)nc(N3CCNCC3)n2)cc1	i	4%	?	?	?	23µM*
CCCCCC(=O)N1C[C@H](n2cc(-c3ccc(F)cc3)nn2)[C@@H](O)C[C@@H]1c1ccc(Cl)cc1	?	·	?	·	?	16µM*
Cc1ccc2[nH]c(CSc3nnc(NC(=O)COc4ccccc4Cl)s3)cc(=O)c2c1	i	·	i	·	·	·
CCCn1c(=N)c(C#N)cc2c(=O)n3ccccc3nc21	i	225%	i	?	-5%	-8%
COc1ccc(SC[C@H](C)CN2CC[C@H](C)CCC2=O)cc1	18µM*!	20%	8.2µM*!	-1%	7%	5%
CCCCn1cnc2c(SCc3ccccc3Cl)nc(N)nc21	i	16µM*	i	?	-26%	-25%
O=C(CSCCc1ccccn1)Nc1ccc(Br)cn1	i	13%	21µM*	-12%	6%	5%
CCn1cc(C(=O)NCCc2ccccc2)c(=O)c2cc(S(=O)(=O)N(C)C3CCCCC3)ccc21	i	·	i	·	·	·
COc1ccc(NC(=O)c2cc3c(=O)n(Cc4cccnc4)ccc3nc2C)c(OC)c1	i	·	i	·	·	·
O=C1C2=C(Nc3ccccc3SC2c2ccccc2C(F)(F)F)c2ccccc21 (stereo not given)	i	·	?	·	·	·
COc1ccc(C2=C(C)C(N3CCC(C(=O)Nc4cc(C)ccc4C)CC3)=NS2(=O)=O)cc1	i	·	i	·	·	·
Cc1nc(Oc2ccccc2C)c2oc3ccccc3c2n1	i	·	i	·	·	·
Cc1ccc(NC(=O)C(c2ccccc2)N2CCN(CC(=O)NC3CC3)CC2)cc1 (stereo not given)	i	-3%	21µM*	-1%	9%	-4%
CCCOC(=O)C(=O)NNc1ccccc1	?	21%	i	7%	5.2µM*	3.7µM*
COc1ccc(COc2cc(-c3cccc(OC)c3)nc3ccc(NC(=O)C(C)C)cc23)cc1	2.6µM*	?	?	15µM*	2.9µM*	?
CCOc1cc(C(=O)Nc2cccc(-c3nc4ccccc4o3)c2)cc(OCC)c1OCC	i	·	i	·	·	·
CC(=O)N1CCN(CCS(=O)(=O)c2cc(Cl)ccc2Cl)CC1	i	15µM*	i	?	19%	5%
O=C(COc1ccc(Cl)cc1)OCc1cc(=O)n2nc(-c3cccs3)sc2n1	i	·	i	·	·	·
SMILES	KB-3-1 cytotox	MCF10A rereplic	KB-V1 MDR tox	SW480 rerep	HT1080 IDH1KD tx	HT1080NT lethal
COc1ccc(-c2nnc(SC(C)C(=O)Nc3nccs3)n2-c2ccccc2)cc1OC (stereo not given)	i	-1%	15µM*	-4%	0%	4%
Cc1ccc(C(=O)Nc2ccc3c(c2)OCO3)cc1	i	22%	?	2%	-29%	?
O=C(NNc1ccccc1F)c1ccccc1	i	?	?	18%	9.2µM*	?
Cc1ccc(NC(=O)Cn2c(=O)n(Cc3nc(C)no3)c(=O)c3cc4c(cc32)OCO4)c(C)c1	i	·	i	·	·	·
O=S1(=O)c2ccc(Br)cc2N2CC[C@H](C2)N1Cc1ccc(Cl)cc1	?	3.3µM*	?	6.5µM*	7.3µM*	?
Cc1nnc(N2CCN(c3ccccc3F)CC2)c2c1nnn2Cc1ccccc1Cl	i	·	i	·	·	·
CN1CCN(CC(=O)Nc2ccccc2Oc2ccccc2)CC1	i	-3%	i	-2%	4%	-6%
Cc1ccc(SCc2c(-c3ccccc3)nn(C)c2Cl)cc1	i	8.2µM*	i	-1%	-20%	-6%
Cc1ccc2cc(CN(C(=O)c3cccc(Cl)c3)c3ccccc3)c(=O)[nH]c2c1	i	·	i	·	·	·
COc1ccc(-c2nc3c(C(=O)NCCN(C)C)cccc3c3ccccc23)cc1	?	?	2.3µM*	?	?	?
Cc1ccc(CNC(=O)c2cn(C)c3ccc(S(=O)(=O)N(C)C4CCCCC4)cc3c2=O)cc1	i	·	i	·	·	·
CCOc1cc(/C=N/NC(=O)c2cc(-c3cccc(OC)c3)nc3ccccc23)ccc1O	?	9%	?	?	?	-24%
CCn1c(SCC(=O)N2CCCCCC2)nc2ccccc2c1=O	i	?	9.2µM*	5%	3%	-8%
COc1ccc(N2CCN(c3ncnc4c3cnn4-c3ccc(C)cc3C)CC2)cc1	i	0%	4.6µM*	-4%	15%	5%
CC(=O)c1cccc(NC(=O)c2c(N3CCCC3=O)c3cc(F)ccc3n2C)c1	i	·	?	·	·	·
O=C(NC1CC1)c1cc(-c2ccc(Br)cc2)nc2ccccc12	i	25%	i	1%	0%	6%
N/C(Cc1ccc([N+](=O)[O-])cc1)=N\OC(=O)C(c1ccccc1)c1ccccc1	i	6%	i	-3%	?	18µM*
COc1cccc(NC(=O)c2cc(CN3CCOCC3)on2)c1	i	·	i	·	·	·
